# Measurements as given in PubChem BioAssay (EPA / NIEHS).
# Several values for one entry are separate records, joined by “and”; a condition that tells them apart may be missing. Equal values may be shown once. Activity calls are given as the source filed them. How the source made its calls: active means hit-call score of the fitted dose curve at least 0.9, where 1 is the maximum; inactive means score below 0.9.
# Read-out: TIMP metallopeptidase inhibitor 2 (TIMP2), TIMP2 (gene 7077)
# Test: BSK_KF3CT_TIMP2: BioMAP Diversity Plus: KF3CT Assay for TIMP metallopeptidase inhibitor 2 (TIMP2) Biomarker Activity (AID 2283071)
# Conditions: primary human keratinocytes with fibroblasts; actives raise or lower the signal
# Method: BSK_KF3CT is a cell-based, multiplexed-readout assay that uses keratinocytes and foreskin fibroblasts, a human skin primary cell co-culture, with measurements taken at 24 hours after chemical dosing in a 96-well plate.BSK_KF3CT_TIMP2 is an assay component measured in the BSK_KF3CT assay. It measures TIMP-2 antibody related to regulation of gene expression using ELISA technology.Data from the assay component BSK_KF3CT_TIMP2 was analyzed into 1 assay endpoint. This assay endpoint, BSK_KF3CT_TIMP2, was analyzed with bidirectional fitting relative to DMSO as the negative control and baseline of activity. Using a type of binding reporter, gain or loss-of-signal activity can be used to understand changes in the signaling as they relate to the gene TIMP2. Furthermore, this assay endpoint can be referred to as a primary readout, because this assay has produced multiple assay endpoints where this one serves a signaling function. To generalize the intended target to other relatable targets, this assay endpoint is annotated to the protease inhibitor intended target family, where the subfamily is metalloproteinase inhibitor.
# The levels of cell surface (or secreted, indicated by the prefix "s") biomarker endpoints were measured by ELISA. Overt cytotoxicity to cells in confluent adherent cultures (all systems other than the BT system) was assessed by measuring total protein levels using sulforhodamine B (SRB) staining in parallel cultures at the time of biomarker measurements, indicated as SRB endpoints. For proliferation assays for adherent cell types, individual cell types are cultured at sub-confluence and relative cell numbers quantified by SRB staining at time points optimized for each system (48 h: 3C and CASM3C systems; 72 h: BT and HDF3CGF systems; 96 h: SAg system). SRB was performed by staining cells with 0.1% SRB after fixation with 10% TCA and reading wells at 560 nm.Viability and proliferation of PBMC (T cells) was quantified by Alamar Blue reduction for the SAg and BT systems. For PBMC viability (referred to as PBMC Cytotoxicity within the assay endpoint names), cells were plated (75,000/well in a 96-well plate) and then chemical samples added for 1 h before addition of activators, SEB and TSST-1 (20 ng/mL final concentration each). Cells were incubated for 90 h. Then, Alamar Blue (20 uL/well) (Invitrogen, Cat DAL1100) was added for 6 h, and the plates were read with a fluorescence microplate reader at 546/580 nm (excitation/emission). For PBMC proliferation, cells were plated and activated as above but incubated for only 16 h prior to addition of Alamar Blue. Plates were read after 6 h.
Structure (SMILES),AC50,outcome
CCCCC(CC)CO[N+](=O)[O-] (stereo not given),31.7 µM (active),
COP(=S)(OC)Oc1cc(Cl)c(Cl)cc1Cl,32.2 µM (active),
CC(C)CCCCCCOC(=O)c1ccccc1C(=O)OCCCCCCC(C)C,,inactive
CCN1CCC2(CC1)COc1cc3c(cc12)N(C(=O)c1ccc(-c2ccc(-c4nnc(C)o4)cc2C)cc1)CC3,17.9 µM (active),
O=C1C2(Cl)C3(Cl)C4(Cl)C(Cl)(Cl)C5(Cl)C3(Cl)C1(Cl)C5(Cl)C24Cl (stereo not given),24.2 µM (active),
C(=NC1CCCCC1)=NC1CCCCC1,20 µM (active),
CCOC(=O)/C=C(C)/C=C/C[C@@H](C)CCCC(C)C,27 µM (active),
CCNc1nc(NC(C)(C)C)nc(SC)n1,20 µM (active),
Nc1ncc([N+](=O)[O-])s1,,inactive
Nc1ccc(-c2ccc(N)c(Cl)c2)cc1Cl,,inactive
Oc1c(I)cc(I)cc1I,17 µM (active),
OCc1ccco1,,inactive
O=C(O)C(Cl)(Cl)Cl,,inactive
CCOP(=S)(OCC)SCSP(=S)(OCC)OCC,,inactive
CC12CC1(C)C(=O)N(c1cc(Cl)cc(Cl)c1)C2=O (stereo not given),,inactive
COC(=O)Cc1ccccc1,,inactive
Nc1cccc2ccccc12,,inactive
COP(=S)(OC)Oc1c(Cl)cc(C)cc1Cl,,inactive
CC(=O)OC(c1ccccc1)C(Cl)(Cl)Cl (stereo not given),,inactive
BrCCBr,,inactive

Structure (SMILES),AC50,outcome
CC(=O)[O][Hg][c]1ccccc1,0.148 µM (active),
O=c1[nH]c(=O)[nH]c(=O)[nH]1,,inactive
CC(C)(C)CC(C)(C)c1ccc(O)cc1,7.95 µM (active),
CN(C)N=O,,inactive
O=C(O)C(F)(F)C(F)(F)C(F)(F)C(F)(F)C(F)(F)C(F)(F)C(F)(F)C(F)(F)C(F)(F)C(F)(F)F,9.27 µM (active) and 6.15 µM (active) and 6.13 µM (active),
C[C@@H]1C[C@@H]([C@H](O)CC2CC(=O)NC(=O)C2)C(=O)[C@@H](C)C1,8.4 µM (active),
O=C(O)CCC(F)(C(F)(F)F)C(F)(F)F,,inactive
COc1cc(-c2ccc(N)c(OC)c2)ccc1N,,inactive
O=S(=O)(c1ccc(Cl)cc1)c1ccc(Cl)cc1,,inactive
CC(C)(C)c1cc(O)ccc1O,20 µM (active),
C=CC(=O)OCCCCCC(C)C,,inactive
O=C(O)C(F)(F)C(F)(F)C(F)(F)C(F)(F)C(F)(F)C(F)(F)F,,inactive
CCCCCCCCc1ccc(O)cc1,30 µM (active),
COP(=S)(OC)Oc1ccc(S(=O)(=O)N(C)C)cc1,,inactive
Oc1ccc(-c2ccccc2)cc1,,inactive
C[C@]12CCC(=O)C[C@@H]1CC[C@@H]1[C@@H]2CC[C@]2(C)[C@@H](O)CC[C@@H]12,,inactive
Oc1cccc2cccnc12,3.68 µM (active),
O=C(Nc1ccc2[nH]ccc2c1)c1cc2cc(F)ccc2n1Cc1cccc(F)c1,7.19 µM (active),
NC(=O)O,,inactive
CCCCCCCCC(=O)NCc1ccc(O)c(OC)c1,,inactive
